D2 PAM-1: HTS Assay for Positive Allosteric Modulators of the Human D2 Dopamine Receptor: Primary Screen for Potentiators; hit rate 0.34% among 340,000; AID 485347, 2010; HEK293 T-REx D2, calcium flux, EC20 dopamine potentiation; D(2) dopamine receptor (Homo sapiens), P14416; potentiation, % at 10 µM;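 active = potentiation over 3 SD above the plate norm, cut at about 30% in these data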
Target sequence (P14416 whole entry, looked up): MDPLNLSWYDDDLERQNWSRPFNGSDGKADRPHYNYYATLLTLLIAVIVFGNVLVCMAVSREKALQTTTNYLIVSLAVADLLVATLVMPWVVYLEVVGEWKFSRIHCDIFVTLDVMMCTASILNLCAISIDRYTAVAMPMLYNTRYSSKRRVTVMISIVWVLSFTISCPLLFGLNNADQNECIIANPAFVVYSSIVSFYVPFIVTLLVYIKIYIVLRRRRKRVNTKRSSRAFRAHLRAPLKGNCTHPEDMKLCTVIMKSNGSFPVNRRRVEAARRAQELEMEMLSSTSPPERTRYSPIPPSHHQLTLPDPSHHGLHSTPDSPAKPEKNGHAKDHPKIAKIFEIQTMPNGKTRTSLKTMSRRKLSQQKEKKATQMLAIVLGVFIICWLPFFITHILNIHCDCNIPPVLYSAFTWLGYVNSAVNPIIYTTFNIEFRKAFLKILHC
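Calcium flux readout, no-wash dye, 1 read/s. Inducible HEK293 Trex D2 line, overnight 30 C. Compound alone 180 s (agonist flags), then EC20 dopamine, another 180 s to score potentiation.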
D2 PAM-2: Beta-Arrestin HTS for Positive Allosteric Modulators of the Human D2 Dopamine Receptor: Potentiators; D(2) dopamine receptor (Homo sapiens), P14416; DiscoveRx D2 beta-arrestin cells, luminescence, 90 min; 100% = 57 uM dopamine signal; potentiation, % (test concentration not listed); hit rate 0.23% among 360,000; AID 624464, 2012; in the data active = potentiation above about 50%
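D2 cells co-treated with compound plus 50 nM dopamine (EC20) for 90 min at 37 deg C to detect potentiation. Beta-arrestin recruitment was read as enzyme-fragment luminescence after 1 h at ambient temperature. Full response was set by 57 uM dopamine.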
D2 ag-1: Beta-Arrestin HTS for Positive Allosteric Modulators of the Human D2 Dopamine Receptor: Agonists; D(2) dopamine receptor (Homo sapiens), P14416; DiscoveRx PathHunter D2 beta-arrestin, luminescence, 90 min; 100% = 57 uM dopamine signal; activation, % (no concentration beside the values); hit rate 0.084% among 360,000; AID 624465, 2012; in the data active = activation above about 40%
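DiscoveRx PathHunter D2 beta-arrestin cells (2,100/well) attached overnight, then compound-stimulated 90 min at 37 C in HBSS/10 mM HEPES/0.1% Tween-20 buffer; beta-galactosidase complementation read by luminescence after 1 h at ambient temperature. Dopamine 57 uM final (EC100) as control.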
D2 antagonist: HTS Assay for Allosteric Antagonists of the Human D2 Dopamine Receptor: Primary Screen for Antagonists. D(2) dopamine receptor (Homo sapiens), P14416. hit rate 2% among 340,000. HEK293 TREx D2 cells, calcium flux, dopamine EC80. inhibition, % at 10 µM. AID 485344, 2010; in the data active = inhibition above about 30%; inactive = below that, where a call was filed
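Measurement of antagonist activity uses fluorescent calcium dye in inducible HEK293 T-REx D2 cells: 10 s baseline, compound addition with 180 s read, EC80 dopamine addition with a further 180 s read.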
D2 ag-2: HTS Assay for Allosteric Agonists of the Human D2 Dopamine Receptor: Primary Screen for Agonists; HEK293 T-REx D2 cells, calcium flux agonist mode; activation, % at 2 µM; hit rate 0.53% among 340,000; AID 485358, 2010; D(2) dopamine receptor (Homo sapiens), P14416;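 active = activation over 3 SD above normal in the single-dose calcium agonist read, cut at about 30% in these data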
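Tetracycline-induced HEK293 Trex cells with D2 receptor force-coupled to calcium signaling, plated overnight at 30 C and loaded with no-wash calcium dye. Calcium flux read kinetically for 180 s after compound addition; responses flag agonists.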
Large screens that a line does not name were inactive. In the library only some 2.4% were active in any assay of this set; here they are far more common.

CCc1ccc(C2=C(C)C(N3CCC(C(=O)NCc4ccc(C)o4)CC3)=NS2(=O)=O)cc1	none (no result: D2 PAM-2, D2 ag-1, D2 antagonist, D2 ag-2)
O=C(COC(=O)c1ccc(O)cc1)Nc1ccc(OC(F)F)cc1	D2 antagonist 31.8
COCCNC(=S)N(CCc1c(C)[nH]c2ccc(C)cc12)Cc1cc(OC)c(OC)c(OC)c1	D2 antagonist 31.3
c1ccc(-c2cc3n(c2)CCc2ccccc2-3)cc1	D2 antagonist 33.1
COc1ccc(NC(=O)CSc2ccc3nc(-c4ccccc4)cn3n2)c(OC)c1	none (no result: D2 PAM-2, D2 ag-1, D2 antagonist)
COc1ccc([N+](=O)[O-])cc1NC(=O)CC(c1ccccc1)c1ccccc1	none (no result: D2 PAM-1, D2 antagonist, D2 ag-2)
O=C1Nc2ccccc2Nc2ccccc21	none
Cc1ccc(CN(C(=O)c2ccc(F)cc2)c2ccccn2)o1	none (no result: D2 PAM-2, D2 ag-1, D2 antagonist)
O=C(c1ccccc1)N1N=C(C(F)(F)F)CC1(O)c1ccccc1 (stereo not given)	none
NS(=O)(=O)c1cccc(NC(=O)COC(=O)C2(c3cccc(F)c3)CCCC2)c1	D2 antagonist 50.8
CCCCCC(=O)N1C[C@H](O)[C@@H](n2cc(C3CC3)nn2)C[C@@H]1c1ccc(OC)cc1	none (no result: D2 PAM-1, D2 antagonist, D2 ag-2)
O=C(N/N=C/c1c(Cl)[nH]c2ccccc12)c1ccc2c(c1)OCCO2	none
Cc1ccc2onc(CNC(=O)N3CCN(c4cc(Cl)ccc4C)CC3)c2c1	none (no result: D2 PAM-2, D2 ag-1, D2 antagonist)
O=C(Nc1cccc(C(F)(F)F)c1)C1CC(=O)N(CCc2ccccc2)C1 (stereo not given)	D2 antagonist 62.5
CCCOc1ccc(OCCOCCN2CCc3ccccc3C2)cc1	D2 antagonist 31.4
Cc1c(C(=O)Nc2ccc3c(c2)OCO3)sc2nc(-c3ccccc3)cn12	D2 antagonist 67 (no result: D2 PAM-1)
Cc1cc(F)ccc1Oc1cc(NN2CCCCC2)c([N+](=O)[O-])cc1[N+](=O)[O-]	D2 antagonist 30
COc1cc(NC(=O)COc2cccc(OC)c2)cc(OC)c1	none
CSc1ccc2c(c1)C(N1CCN(C)CC1)Cc1ccc(F)cc1S2 (stereo not given)	none (no result: D2 PAM-1, D2 antagonist, D2 ag-2)
CCC1(c2ccccc2)C(=O)NCNC1=O	D2 antagonist 33
OC(CN1CCN(c2ccccn2)CC1)Cn1c2ccc(Cl)cc2c2cc(Cl)ccc21 (stereo not given)	none
COc1ccc(-c2nc(CN3CCC(c4ccccc4)CC3)c(C)o2)cc1OC	D2 antagonist 44.3
COc1ccc(-c2cnc(C)o2)cc1S(=O)(=O)Nc1c(C)cc(C)cc1C	none (no result: D2 PAM-2, D2 ag-1, D2 antagonist, D2 ag-2)
Cc1ccc(CNC(=O)C(CC(C)C)N2Cc3ccccc3C2=O)cc1 (stereo not given)	none (no result: D2 PAM-2, D2 ag-1, D2 antagonist)
O=C(CCCC(=O)c1ccc(F)cc1)c1ccc(F)cc1	none
C[C@@H](CO)NC(=O)[C@H]1O[C@@H](n2cnc3c(N)ncnc32)[C@H](O)[C@@H]1O	none (no result: D2 PAM-1, D2 antagonist, D2 ag-2)
Clc1ccc(SCCOCCN2CCCCC2)cc1	none
CCC(C(=O)NCCc1ccc(OC)c(OC)c1)n1nc(C)n2c(cc3occc32)c1=O (stereo not given)	D2 antagonist 33.1
CC1CCN(CCCCOc2ccccc2Br)CC1	D2 antagonist 91
Cc1c(Cl)cccc1NC(=O)Nc1c[nH]c(=O)[nH]c1=O	none (no result: D2 PAM-2, D2 ag-1, D2 antagonist)
Nc1cc([N+](=O)[O-])ccc1Nc1ccccc1	none
Cc1c(NC2=C(Cl)C(=O)N(c3ccccc3)C2=O)c(=O)n(-c2ccccc2)n1C	D2 antagonist 38
CCCN1CCC(N(CCc2ccccc2)Cc2ccccc2)CC1	D2 antagonist 39.5
CCCN(CCC)CCNC(=O)C1CCN(S(=O)(=O)c2cccc3nsnc23)CC1	D2 antagonist 37
Cc1ccc(S(=O)(=O)N(C)C)cc1NC(=S)Nc1ccc2[nH]c(=O)[nH]c2c1	D2 antagonist 48.9
O=C(CN1CCCCC1)Nc1ccc(S(=O)(=O)N2CCCCCC2)cc1	none
Cc1ccc(C(=O)OCc2nnc(-c3ccccc3)o2)o1	D2 PAM-1 32
O=C(COc1ccc(/C=N/NC(=O)c2ccncc2)cc1)Nc1ccc([N+](=O)[O-])cc1	D2 antagonist 42 (no result: D2 PAM-1)
Cc1ccc(SCc2cc(-c3ccc(Cl)cc3)no2)cc1	D2 PAM-1 31.7 (no result: D2 antagonist, D2 ag-2)
O=C(COc1ccccc1)N/N=C/c1sc(=O)n(Cc2cccc(C(=O)O)c2)c1Cl	D2 antagonist 44
c1ccc(-c2ccccc2OCCCN2CCCCC2)cc1	D2 antagonist 43
CC1CCN(C(=O)CSc2nnc(-c3ccc(S(=O)(=O)N4CCOCC4)cc3)n2C)CC1	D2 PAM-1 53
c1ccc(OCCOCCN2CCN(C(c3ccccc3)c3ccccc3)CC2)cc1	none
CCC(=O)Nc1ccc2c(c1)nc(CCN1CCC(C)CC1)n2C	none
Nc1nc(NCCc2ccccc2)nc(NCCO)c1[N+](=O)[O-]	D2 PAM-1 34
COC(=O)c1ccc(CNC(=O)c2ccc(S(=O)(=O)N(C)c3ccccc3OC)cc2)cc1	D2 antagonist 49
COCCNc1nc(-c2cc3ccccc3o2)cs1	D2 antagonist 37.9
COc1ccccc1N1CCN(CCN(C(=O)c2ccc(F)cc2)c2ccccn2)CC1	D2 antagonist 61
CCOc1ccc(NC(=NCc2ccc3c(c2)OCO3)SC2CC(=O)N(c3ccccc3)C2=O)cc1 (stereo not given)	D2 PAM-1 31.2
Cc1ccccc1S(=O)(=O)N(CC(O)CN1CCCCC1)c1ccccc1 (stereo not given)	D2 antagonist 54
CC1(C)CC(=O)c2cc(OCC(=O)NCCN3CCCc4ccccc43)ccc2O1	D2 ag-2 34
COc1ccccc1C1C(C#N)=C(N)N(N(C)C)C2=C1C(=O)CC(C)(C)C2 (stereo not given)	none
CC(C)(CN1CCN(Cc2ccccc2)CC1)NS(=O)(=O)c1ccc(Cl)cc1	D2 antagonist 43.6
CN1C(=O)c2ccc(NC(=O)c3ccc(Cl)cc3Cl)cc2C1=O	none (no result: D2 PAM-1, D2 antagonist, D2 ag-2)
COc1cccc(OC)c1NC(=O)Cn1nc(C)c2ccccc2c1=O	none
O=S(=O)(c1ccccc1)N1CCC(N2CCN(c3ccccc3)CC2)CC1	D2 antagonist 70.7, D2 ag-2 74.0 (no result: D2 PAM-2, D2 ag-1)
CCOC(=O)CNC(=O)c1cn(CC(C)C)c(=O)c2cc(OC)c(OC)cc12	D2 antagonist 31.2
Cc1ccc(OCC(O)Cn2c3ccccc3c3ccccc32)cc1 (stereo not given)	none
CCOC(=O)N1CCN(C(=O)c2cc(C)no2)CC1	D2 PAM-1 30
CCCCOC(=O)c1ccc(NC2=NS(=O)(=O)c3ccccc32)cc1	none (no result: D2 PAM-2, D2 ag-1, D2 antagonist, D2 ag-2)
C#CCn1c2ccccc2c2nc3ccccc3nc21	none
O=C(/C=C/c1ccco1)Nc1sc2c(c1C(=O)O)CCC2	none
